# Assay results: PubChem BioAssay (Tox21)
# “And” between values parts separate entries of the source, which are not always exact repeats. Identical values can stand only once. Inconclusive results are not listed. Entries that show only a call come without a potency. Some compounds were tested as several samples or in several runs, with calls that do not always agree. The source made the active and inactive calls. The call rests on the fitted dose curve; in most records, active means well fitted cell-killing curve with a large enough effect in the repeat runs; inconclusive means weak or mixed curves, or effect the other way; inactive means flat fitted curve, though single readings scatter.
# Assay: qHTS assay to identify small molecule agonists of the sonic hedgehog signaling (Shh) pathway - cell viability counter screen (AID 1259366); further: nearly all actives have a fitted effect of over 50% in size
# Conditions: NIH/3T3 Gli1-Luc viability, CellTiter-Fluor, 24 h; series mostly up to 92.4 µM; viability change, negative = cytotoxic: at the top concentration
# From the text: National Center for Advancing Translational Sciences [NCATS]
# NIH Chemical Genomics Center [NCGC]
# U.S. Environmental Protection Agency [EPA]
# National Institutes of Environmental Health Sciences [NIEHS]
# National Toxicology Program [NTP]
# U.S. Food and Drug Administration [FDA]
# The sonic hedgehog (Shh) pathway is essential for normal embryonic development. Dysregulation of the Shh pathway can cause severe developmental defects in organs. Therefore chemicals that interfere with the pathway are potential developmental toxicants. A cell line designated 3T3Gli1-Luc (DMB/OARSA/CFSAN/FDA, Laurel, MD), a NIH/3T3 derived clone containing stably integrated Gli1-Luc reporter is used to detect chemical interference of the Shh pathway, by changes in the expression of the firefly Luc gene under the control of the Gli1 transcriptional response element. This cell line was used to screen Tox21 libraries for identifying and prioritizing the potential developmental toxicants that interfere Shh pathway. The cytotoxicity of the compounds was tested in parallel by measuring the cell viability using CellTiter-Fluor assay system (Promega, Madison, WI) in the same wells.
# Tox21 Assay Protocol Summary:
# 3T3 Gli1-Luc cells were dispensed at 2,000 per well in 5uL of culture medium into white solid bottom 1536-well plates (Greiner Bio-One, Monroe, NC) using a Multidrop Combi (Thermo Scientific, Waltham, MA) dispenser. The assay plates were incubated at 37 C and 5% CO2 for 4hr, and then 23nL of compounds dissolved in DMSO and positive control were transferred using a Pintool station (Wako, San Diego, CA). The assay plates were incubated at 37C and 5% CO2 for 24hr. For viability read, after 23hr of compound treatment, 1uL of CellTiter-Fluor reagent (Promega Corporation, Madison, WI) was added to each well of the assay plates using Flying Reagent Dispenser (FRD, Aurora Discovery, San Diego, CA) and incubated the assay plates at 37C for 1hr. The fluorescence signal was quantified using a ViewLux plate reader (Perkin Elmer, Shelton, CT).
# Potency means the concentration at half of the fitted maximal effect.
SMILES,Potency,"viability change, negative = cytotoxic"
COc1ccccc1NC(=O)CC(C)=O,inactive,–
Oc1cccc(O)c1,inactive,–
COC1=CC(=O)C[C@@H](C)[C@]12Oc1c(Cl)c(OC)cc(OC)c1C2=O,inactive,–
CCCCNC(=O)NS(=O)(=O)c1ccc(N)cc1,inactive,–
O=C1CCCCCN1,15.4 µM (active) and inactive,–
N[C@@H](Cc1c[nH]c2ccccc12)C(=O)O,inactive,–
Cc1cccc(C)c1O,inactive,–
COc1cc2c(c(OC)c1OC)-c1ccc(OC)c(=O)cc1[C@@H](NC(C)=O)CC2,inactive,–
COc1ccc(O)cc1,inactive,–
COCCOCCOC,inactive,–
NC(=O)NO,inactive,–
Cc1cccc2ccccc12,inactive,–
CCOCCO,inactive,–
CC(C)=CCC/C(C)=C/CO,inactive,–
Cn1cnc2c1c(=O)[nH]c(=O)n2C,inactive,–
C#C[C@]1(O)CC[C@H]2[C@@H]3CCC4=CC(=O)CC[C@@H]4[C@H]3CC[C@@]21CC,inactive,–
CC(=O)Oc1ccccc1C(=O)O,inactive,–
N[C@@H](Cc1c[nH]c2ccc(O)cc12)C(=O)O,inactive,–
CC(=O)OC/C=C(C)/C=C/C=C(C)/C=C/C1=C(C)CCCC1(C)C,inactive,–
NCCNc1cccc2ccccc12,61.1 µM (active) and inactive,–

SMILES,Potency,"viability change, negative = cytotoxic"
CC(C)Cc1ccc(C(C)C(=O)O)cc1 (stereo not given),inactive,–
CCN1CCCC1=O,inactive,–
OC[C@@H](O)[C@@H](O)[C@H](O)[C@H](O)CO,inactive,–
CCCCC/C(C=O)=C\c1ccccc1,inactive,–
C=C(C)OC(C)=O,inactive,–
CC(C)(C)NCC(O)c1ccc(O)c(CO)c1 (stereo not given),inactive,–
O=[N+]([O-])c1ccc(O)cc1,50.4 µM (active) and 54.5 µM (active),–
CN/C(=C\[N+](=O)[O-])NCCSCc1ccc(CN(C)C)o1,inactive,–
CO[C@H]1C=CO[C@@]2(C)Oc3c(C)c(O)c4c(O)c(c(/C=N/N5CCN(C)CC5)c(O)c4c3C2=O)NC(=O)/C(C)=C\C=C[C@H](C)[C@H](O)[C@@H](C)[C@@H](O)[C@@H](C)[C@H](OC(C)=O)[C@@H]1C,24.5 µM (active) and 15.5 µM (active) and 13.3 µM (active),–
COC(=O)C1CCC(C(=O)OC)CC1 (stereo not given),inactive,–
NC(=O)OCC(COC(N)=O)c1ccccc1,inactive,–
CCCCCCCCCCCCCC(=O)OC(C)C,inactive,–
Cc1c(N(C)C)c(=O)n(-c2ccccc2)n1C,inactive,–
COc1cc(O)c(C(=O)c2ccccc2)cc1S(=O)(=O)O,inactive,–
Cc1cccc(Nc2cc(Cl)nc(SCC(=O)O)n2)c1C,inactive,–
O=C1OC(c2ccc(O)cc2)(c2ccc(O)cc2)c2ccccc21,–,-20.7% [at 42.5 µM] (inactive)
CC(=O)CCC(C)C,inactive,–
CCCCOC(=O)CCCCCCCCC(=O)OCCCC,inactive,–
C[C@]12C=CC(=O)C=C1CC[C@@H]1[C@@H]2C(=O)C[C@@]2(C)[C@H]1CC[C@]2(O)C(=O)CO,inactive,–
CCn1cc(C(=O)O)c(=O)c2ccc(C)nc21,inactive,–
